# DAGLB inh – DAGLB lipase inhibitors, primary screen, biochemical, fluorescence, HTS; 340,000 compounds, 0.059% hits; HEK293T DAGLB membrane lysate, EnzChek fluorogenic substrate; inhibition, % at 5.17 µM; in the data active = inhibition above about 34%;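 also: 0% = enzyme with vehicle and 100% = wells lacking enzyme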
# V-ATPase pHluor – regulators of yeast V-ATPase proton pumping, primary screen, pHLuorin cytosolic pH fluorescence | S. cerevisiae | response, % at 10 µM | 350,000 compounds, 0.37% hits | AID 504577, 2011; in the data active = response mostly above about 7.3%, no sharp cut-off; inactive = mostly below about 5.4%; also: actives read high
# MIN6 prolif-1 – inducers of MIN6 beta-cell proliferation, primary screen, ATP luminescence, uHTS; MIN6 cells proliferation, ATPlite luminescence, 48 h; cells starved in 0.2% serum; 100% = growth in 10% serum; 330,000 compounds, 0.29% hits; proliferation, % at 10 µM;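 active = compounds whose signal lies at least 3.5 SD above the mean of all wells on their plate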;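 also: 0% = DMSO-treated cells in low-serum medium and 100% = 10% serum control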
# HDAC3 inh – HDAC3 deacetylase inhibitors, primary screen, biochemical, fluorescence, cell-free homogeneous. Histone deacetylase 3 (Homo sapiens), O15379. recombinant HDAC3, fluorogenic peptide/trypsin coupled. inhibition, % at 8.3 µM. 320,000 compounds, 0.15% hits. AID 2718, 2010; in the data active = inhibition above about 26%, passing the limit was not always enough; inconclusive = no clear call, values can overlap the other calls
# Target sequence (O15379 whole entry, looked up): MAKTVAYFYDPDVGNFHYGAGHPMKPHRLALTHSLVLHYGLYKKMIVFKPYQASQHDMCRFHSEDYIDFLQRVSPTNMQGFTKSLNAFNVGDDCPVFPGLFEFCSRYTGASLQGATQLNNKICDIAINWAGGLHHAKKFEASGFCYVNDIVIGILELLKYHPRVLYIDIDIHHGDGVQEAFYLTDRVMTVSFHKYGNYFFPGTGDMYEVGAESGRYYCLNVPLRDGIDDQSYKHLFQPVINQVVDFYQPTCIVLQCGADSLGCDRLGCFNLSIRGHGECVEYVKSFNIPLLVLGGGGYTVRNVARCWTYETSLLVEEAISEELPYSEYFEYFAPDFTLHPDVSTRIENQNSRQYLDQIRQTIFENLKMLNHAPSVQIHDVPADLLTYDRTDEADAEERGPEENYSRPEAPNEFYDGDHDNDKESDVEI
# Rtt109 HAT inh – inhibitors of C. albicans Rtt109/Vps75 HAT, primary screen, biochemical, ThioGlo CoA-SH fluorescence, plate reader. Histone acetyltransferase RTT109 (Candida albicans (strain SC5314 / ATCC MYA-2876)), …. purified Rtt109/Vps75, 4 h. inhibition, % at 34.9 µM. 330,000 compounds, 0.16% hits;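 active = inhibition of at least 50% in every replicate; inconclusive = best replicate reaches 50% inhibition but some replicates fall short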
# MIN6 prolif-2 – inducers of beta-cell proliferation in MIN6, confirmation, MIN6 cells, mouse; proliferation increase, % at 50 µM; ATPlite luminescence, 48 h; cells kept in 0.2% serum; scaled between 0.2% and 10% serum; 920 tested, under 10 active; AID 463095, 2010; shares compounds with MIN6 prolif-1;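 active = proliferation increase above 40% at any of the four tested concentrations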
# * marks the source's active call; other numbers are inactive results; ? = inconclusive; / = no result shown. Rows were chosen to be rich in hits. Some 0.96% of all compounds tested hit in one or more screens of this group.
SMILES,DAGLB inh,V-ATPase pHluor,MIN6 prolif-1,HDAC3 inh,Rtt109 HAT inh,MIN6 prolif-2
COC(=O)N1CCc2c(sc(NC(=O)C3COc4ccccc4O3)c2C(N)=O)C1 (stereo not given),2,-1,-1,3,-3,/
O=C(COc1cccc(NC(=O)c2ccccc2)c1)c1ccc(F)cc1,-1,1,0,-3,0,/
O=C(c1ccc2c(c1)CCN2S(=O)(=O)c1ccccc1)N1CCN(c2ccc(F)cc2)CC1,-5,14*,-3,-9,-4,/
O/N=C/c1cn(-c2ccccc2)nn1,-2,-4,7.6*,2,5,2
Cc1ccc(-c2nc(C(=O)NCCCN3CCOCC3)cc3c2[nH]c2ccccc23)cc1,0,0,-6,-13,-18,/
CCN(CC)C(=O)CN1C(=O)C2CC=C(Cl)CC2C1=O (stereo not given),0,-1,6.9*,2,-12,1
CN(C)S(=O)(=O)c1cccc(NC(=O)COC(=O)CCc2nc3ccccc3s2)c1,-2,1,6.7*,2,-3,5
Cn1nc(OCC(=O)O)cc1C(F)(F)F,0,-3,6.3*,2,-5,7
Cc1ccc(C(=O)C2=C(O)C(=O)N(Cc3ccco3)C2c2ccc(N(C)C)cc2)o1 (stereo not given),3,4,1,4,21,/
Cc1ccc(NC(=O)C2CC(=O)Nc3ncnn32)cc1Cl (stereo not given),1,-4,-4,1,-5,/
O=C(CSC1=NCCN1)Nc1ccccc1[N+](=O)[O-],-11,1,-4,-2,0,/
O=C(O)C1CCCCC1C(=O)Nc1ccc(F)c(F)c1 (stereo not given),2,7,0,11,-15,/
O=C(Oc1ccc(N2C(=O)CCC2=O)cc1)c1ccco1,-1,2,-1,8,-12,/
Cc1cnc(C(=O)OCC(=O)Nc2cc(-c3ccccc3)nn2-c2ccccc2)cn1,-1,0,11*,0,0,0
CCn1c(CNC(=O)c2ccc(OC)cc2)nnc1SCC(=O)c1ccccc1,1,1,2,-1,-1,/
CSc1nc(N)nc(SC2C=CCCC2)c1C#N (stereo not given),-8,2,5.9*,3,-12,9
CCCc1cc(C(=O)O)c2ccccc2n1,-2,4,-3,11,10,/
CCOC(=O)CSc1n[nH]c(NC(=O)c2ccccc2)n1,-1,2,0,?,-10,/
COc1ccc(-c2nc3c(c(SCC(=O)N4CCCC4)n2)COC(C)(C)C3)cc1,1,1,11*,-4,3,-5
O=C(NCc1cccnc1)c1cccn1-c1ncc(C(F)(F)F)cc1Cl,1,-1,8.8*,-3,/,-1
CCN(CC)CCP(=O)(c1ccccc1)c1ccccc1,1,-2,4.6*,2,2,-3
COc1cc2c(cc1OC)CN(C(=O)c1sccc1C)CC2,0,-2,5.1*,-7,3,0
COC(=O)c1cccc(-n2nnnc2SCC(=O)Nc2nc3c(s2)CCCC3)c1,3,24*,-1,5,-1,/
CC(C)(C)c1cc(-c2nc(N)nc(N)n2)c(O)c(C(C)(C)C)c1,-6,1,-8,29*,?,/
O=C(Nc1cccc(-c2nc3ccccc3[nH]2)c1)c1ccccn1,0,4,-1,1,8,/
SMILES,DAGLB inh,V-ATPase pHluor,MIN6 prolif-1,HDAC3 inh,Rtt109 HAT inh,MIN6 prolif-2
CCCCCCC(=O)N(O)C1CC(=O)N(c2ccc(C)cc2)C1=O (stereo not given),4,-4,-6,?,11,/
COC(=O)CNC(=O)COC(=O)/C=C/c1ccc2ccccc2n1,0,-2,10*,5,6,-5
Cc1ccc(C(=O)NCC(c2ccc(F)cc2)N2CCOCC2)s1 (stereo not given),2,-1,1,5,-2,/
Cc1ccccc1Nc1nnc(SCc2nc3ccccc3c(=O)[nH]2)s1,/,/,-1,-4,/,/
COc1ccc(Oc2nc(-c3ccncc3)nc3ccccc23)cc1,/,0,-3,-11,3,/
COc1ccc(N2CCN(c3ncnc4scc(-c5ccc(C)cc5)c34)CC2)cc1,-6,0,-4,-3,52*,/
COc1cc(/C(C)=N/NC(=O)c2nnn(-c3nonc3N)c2-c2cccs2)ccc1O,-1,2,4.6*,-4,-1,-4
CC(O)CNc1ccc(-c2n[nH]c(=O)c3ccccc23)cc1[N+](=O)[O-] (stereo not given),5,1,-1,6,6,/
CCC(NC(=O)c1oc2ccccc2c1COC)c1ccc(OC)cc1 (stereo not given),-6,-4,-3,1,2,/
COc1cccc(/C=C2/Sc3ccc(C(=O)NCCCN4CCCC4)cc3NC2=O)c1,4,-4,-4,-2,60*,/
N#Cc1c(Nc2ccccc2)sc(C(=O)c2ccc(F)cc2)c1N,3,0,-4,/,4,/
CCN(CC)S(=O)(=O)c1ccc(OC(C)C)c(NC(=O)C2=COCCO2)c1,-4,3,16*,5,-4,-6
CCCCn1nc(C(=O)NC2=NCCS2)c2ccccc2c1=O,-1,-2,-1,1,8,/
O=C(N/N=C/c1ccccn1)c1ccc2nc[nH]c2c1,/,-1,7.8*,5,-14,1
O=C1CC(c2cccc(F)c2)c2c(c3ccccc3[nH]c2=O)O1 (stereo not given),0,-2,-3,?,-2,/
COc1ccc(CN2CCCCC2c2cccnc2)c(OC)c1C (stereo not given),0,0,6.7*,3,2,-1
CC(C)Sc1nc2c(cnn2-c2ccc(Cl)cc2)c(=O)[nH]1,-3,1,11*,5,1,-2
CC(=O)NCCc1nc2cc(NC(=O)COc3ccc(C)cc3)ccc2n1C,1,1,9.2*,-10,-1,0
COC(=O)c1sccc1NC(=O)c1ccc(OC)cc1OC,-2,1,7.8*,3,-2,-3
O=C(NC1CCN(Cc2ccccc2)CC1)c1ccccc1,0,-2,8.2*,-6,1,-1
CCOC(=O)C(=CNc1ccccc1N1CCOCC1)C(=O)OCC,-2,0,6.0*,-3,-2,4
CCOc1ccc(S(=O)(=O)n2cnc3cc(C)c(C)cc32)cc1,0,-2,-4,10,33,/
O=C(COC(=O)c1ccccc1)NC(=O)NC1CCCC1,2,4,-2,/,3,/

# High-throughput results as filed in PubChem.
